Reference: PubChem BioAssay (EPA / NIEHS)
Results filed as inconclusive are left out. Active and inactive are the calls of the source. Rule for the calls, unless noted: active = hit-call score of the fitted dose curve at least 0.9, where 1 is the maximum; inactive = score below 0.9.

Experiments:
[1] = read-out: Macrophage colony-stimulating factor (MCSF), CSF1 (gene 1435); experiment: BSK_LPS_MCSF: BioMAP Diversity Plus: LPS Assay for Macrophage colony-stimulating factor (MCSF) Biomarker Activity (AID 2283083); details: primary human HUVEC with PBMC; actives raise or lower the signal
Summary of the method: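 HUVEC + PBMC co-culture (human primary), 24 h post-dose; M-CSF by ELISA; gain/loss of signal fitted bidirectionally vs DMSO baseline.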

[2] = read-out: Tissue Factor, F3 (gene 2152); experiment: BSK_LPS_TissueFactor: BioMAP Diversity Plus: LPS Assay for Tissue Factor Biomarker Activity (AID 2283084); details: primary human HUVEC with PBMC; actives raise or lower the signal
Summary of the method: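 HUVEC/PBMC co-culture, LPS-activated; CD142 ELISA read 24 h post-dose; bidirectional curve fit vs DMSO negative control.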

[3] = read-out: Tumor necrosis factor (Homo sapiens) (UniProt P01375); experiment: BSK_LPS_TNFa: BioMAP Diversity Plus: LPS Assay for Tumour Necrosis Factor alpha (TNFa) Biomarker Activity (AID 2283085); details: primary human HUVEC with PBMC; actives raise or lower the signal
Summary of the method: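 Read-out is ELISA of TNFa in primary human endothelial cell–PBMC co-cultures at 24 h after compound. Activity in either direction was fitted against DMSO.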

[4] = read-out: Vascular cell adhesion molecule 1 (VCAM1), VCAM1 (gene 7412); experiment: BSK_LPS_VCAM1: BioMAP Diversity Plus: LPS Assay for Vascular cell adhesion molecule 1 (VCAM1) Biomarker Activity (AID 2283086); details: primary human HUVEC with PBMC; actives raise or lower the signal
Summary of the method: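 HUVEC + PBMC co-culture, LPS system; compound 24 h; VCAM-1 by ELISA; bidirectional fit vs DMSO control; parallel SRB (0.1%, TCA-fixed, 560 nm) for cytotoxicity.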

[5] = read-out: CD38, CD38 (gene 952); experiment: BSK_SAg_CD38: BioMAP Diversity Plus: SAg Assay for CD38 Biomarker Activity (AID 2283087); details: primary human HUVEC with PBMC; actives raise or lower the signal
Summary of the method: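 Human HUVEC plus PBMC co-culture stimulated with superantigen; CD38 measured by ELISA 24 h after chemical dosing. Fluorescence read-out, bidirectional fit against DMSO; cytotoxicity tracked in parallel by SRB and Alamar Blue.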

[6] = read-out: CD40, CD40 (gene 958); experiment: BSK_SAg_CD40: BioMAP Diversity Plus: SAg Assay for CD40 Biomarker Activity (AID 2283088); details: primary human HUVEC with PBMC; actives raise or lower the signal
Summary of the method: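 HUVEC/PBMC co-culture, 24 h post-dose; CD40 by ELISA, fluorescence intensity; bidirectional fit vs DMSO negative control.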

[7] = read-out: CD69, CD69 (gene 969); experiment: BSK_SAg_CD69: BioMAP Diversity Plus: SAg Assay for CD69 Biomarker Activity (AID 2283089); details: primary human HUVEC with PBMC; actives raise or lower the signal;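 for AC50: cell surface CD69 protein quantified by ELISA with fluorescence detection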
Summary of the method: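 Values derive from bidirectional fitting relative to DMSO vehicle. Cells: umbilical vein endothelium plus peripheral blood mononuclear cells, treated 24 h before fluorescent ELISA for CD69.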

[8] = read-out: Monocyte Chemoattractant Protein-1 (MCP1), CCL2 (gene 6347); experiment: BSK_SAg_MCP1: BioMAP Diversity Plus: SAg Assay for Monocyte Chemoattractant Protein-1 (MCP1) Biomarker Activity (AID 2283090); details: primary human HUVEC with PBMC; actives raise or lower the signal
Summary of the method: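 MCP-1 levels in the endothelial–PBMC SAg co-culture were quantified by ELISA at 24 h post-dosing; both increases and decreases versus DMSO scored. Cytotoxicity monitored by SRB total protein in parallel cultures.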

[9] = read-out: E-selectin (Homo sapiens) (UniProt P16581); experiment: BSK_SAg_Eselectin: BioMAP Diversity Plus: SAg Assay for Eselectin Biomarker Activity (AID 2283091); details: primary human HUVEC with PBMC; actives raise or lower the signal
Summary of the method: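 E-selectin ELISA readout at 24 h post-dosing in human umbilical vein endothelial cell/PBMC co-culture; gain or loss of signal fitted relative to DMSO baseline.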

[10] = read-out: Monokine induced gamma interferon (MIG), CXCL9 (gene 4283); experiment: BSK_SAg_MIG: BioMAP Diversity Plus: SAg Assay for Monokine induced gamma interferon (MIG) Biomarker Activity (AID 2283092); details: primary human HUVEC with PBMC; actives raise or lower the signal
Summary of the method: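 Values reflect bidirectional fitting of ELISA-measured MIG against DMSO vehicle, taken 24 h after dosing of a co-culture of human umbilical vein endothelial cells and peripheral blood mononuclear cells.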

[11] = BSK_SAg_PBMCCytotoxicity: PBMC Cytotoxicity Assessment in the BioMAP Diversity Plus: SAg Assay (AID 2283093); details: primary human HUVEC with PBMC;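 note: PBMC viability measured as Alamar Blue reduction fluorescence at 546/580 nm; fitted both ways against DMSO so a hit may be loss or gain of signal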;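 for AC50: PBMC superantigen activated with SEB plus TSST-1 one hour after compound addition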
Summary of the method: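 Human umbilical vein endothelial cells co-cultured with PBMC; PBMC (75,000/well) pre-treated with compound 1 h, then activated with SEB and TSST-1 (20 ng/mL final each) for 90 h. Alamar Blue added 6 h, fluorescence 546/580 nm; bidirectional fit versus DMSO.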

[12] = read-out: Interleukin-8 (IL8), CXCL8 (gene 3576); experiment: BSK_SAg_IL8: BioMAP Diversity Plus: SAg Assay for Interleukin-8 (IL8) Biomarker Activity (AID 2283094); details: primary human HUVEC with PBMC; actives raise or lower the signal
Summary of the method: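 ELISA read-out of IL-8 in a primary human vascular co-culture (umbilical vein endothelium plus PBMC), taken 24 h after compound addition. Values derive from bidirectional fits against DMSO negative controls.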

[13] = BSK_SAg_Proliferation: Cell Proliferation Assessment in the BioMAP Diversity Plus: SAg Assay (AID 2283095); details: primary human HUVEC with PBMC;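 note: relative cell number as total protein by SRB absorbance in sub-confluent culture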
Summary of the method: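 Cells (endothelium plus PBMC, human primary) were dosed with chemical, cultured 96 h, fixed in 10% TCA and stained with 0.1% SRB. Absorbance at 560 nm gave relative protein, fitted bidirectionally relative to DMSO.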

[14] = BSK_SAg_SRB: Viability Assessment in the BioMAP Diversity Plus: SAg Assay (AID 2283096); details: primary human HUVEC with PBMC;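 note: cells read one day after compound addition; hits may be either gain or loss of signal compared with DMSO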
Summary of the method: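 Endothelial/PBMC primary human co-culture; compound 24 h; fix 10% TCA, stain 0.1% SRB, A560; protein content as cytotoxicity proxy; bidirectional curve fit, DMSO = baseline.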

[15] = molecular target: human CYP19A1, CYP19A1 (gene 1588) (UniProt P11511); experiment: NVS_ADME_hCYP19A1: NovaScreen (NVS) CYP450-related Enzyme Activity (ADME) Assay for human CYP19A1 (AID 2283098; active = hit-call score of the fitted dose curve at least 0.9, where 1 is the maximum)
Sequence of human CYP19A1, CYP19A1 (gene 1588) (P11511 whole entry, looked up): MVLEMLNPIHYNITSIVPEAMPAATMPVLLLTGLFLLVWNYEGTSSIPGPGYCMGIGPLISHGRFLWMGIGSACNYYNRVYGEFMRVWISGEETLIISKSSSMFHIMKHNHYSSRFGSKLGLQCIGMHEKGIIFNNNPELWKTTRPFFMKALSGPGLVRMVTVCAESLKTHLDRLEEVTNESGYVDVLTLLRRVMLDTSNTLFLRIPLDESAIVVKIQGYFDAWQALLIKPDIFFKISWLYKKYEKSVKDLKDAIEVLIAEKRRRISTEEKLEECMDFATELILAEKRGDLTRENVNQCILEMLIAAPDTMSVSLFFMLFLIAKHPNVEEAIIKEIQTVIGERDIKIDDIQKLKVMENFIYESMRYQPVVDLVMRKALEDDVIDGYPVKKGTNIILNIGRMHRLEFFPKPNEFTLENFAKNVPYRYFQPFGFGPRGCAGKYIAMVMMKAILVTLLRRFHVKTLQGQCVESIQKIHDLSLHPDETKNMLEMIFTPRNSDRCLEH
Summary of the method: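 Cell-free enzyme assay with recombinant protein and a specific fluorogenic substrate, read by fluorescence intensity 0.5 h after dosing. Primary screen ran in duplicate at 10 uM; actives were retested in concentration series. Loss of signal versus acetonitrile baseline.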

Measured: AC50

Sequence of Tumor necrosis factor (Homo sapiens) (P01375 whole entry, looked up): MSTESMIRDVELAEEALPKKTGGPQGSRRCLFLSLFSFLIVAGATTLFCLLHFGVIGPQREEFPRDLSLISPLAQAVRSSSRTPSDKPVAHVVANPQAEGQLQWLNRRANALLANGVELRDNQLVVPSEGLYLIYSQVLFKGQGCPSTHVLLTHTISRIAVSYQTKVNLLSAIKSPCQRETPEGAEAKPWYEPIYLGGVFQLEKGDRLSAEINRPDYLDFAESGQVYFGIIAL
Sequence of E-selectin (Homo sapiens) (P16581 whole entry, looked up): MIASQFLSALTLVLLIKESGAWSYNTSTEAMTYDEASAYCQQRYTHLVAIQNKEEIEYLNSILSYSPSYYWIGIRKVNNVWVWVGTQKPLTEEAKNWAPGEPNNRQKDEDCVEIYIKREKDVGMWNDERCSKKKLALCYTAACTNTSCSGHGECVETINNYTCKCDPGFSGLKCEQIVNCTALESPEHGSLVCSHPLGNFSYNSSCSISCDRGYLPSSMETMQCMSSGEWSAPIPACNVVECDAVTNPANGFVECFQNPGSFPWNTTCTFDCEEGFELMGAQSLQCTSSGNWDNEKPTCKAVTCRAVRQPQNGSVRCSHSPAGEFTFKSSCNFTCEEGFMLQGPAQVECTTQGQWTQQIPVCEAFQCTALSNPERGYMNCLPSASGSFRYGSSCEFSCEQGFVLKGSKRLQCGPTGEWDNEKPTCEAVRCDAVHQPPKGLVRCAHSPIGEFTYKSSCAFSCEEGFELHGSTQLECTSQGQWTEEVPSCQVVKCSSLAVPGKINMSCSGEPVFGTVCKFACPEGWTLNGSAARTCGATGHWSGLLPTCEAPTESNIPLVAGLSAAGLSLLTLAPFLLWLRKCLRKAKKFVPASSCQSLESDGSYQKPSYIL

Oc1ccccc1O
inactive: [2] | [3] | [5] | [8] | [9] | [10] | [11] | [12]
active: [1] 3.92 µM | [4] 2.79 µM | [6] 4.21 µM | [7] 5.69 µM | [13] 24.5 µM | [14] 8.32 µM

NCCOCCOCCN
inactive: [1] | [2] | [3] | [4] | [5] | [6] | [7] | [8] | [9] | [10] | [11] | [12] | [13] | [14]

CCCCCCC(CCCCCCCCCCC(=O)OCC(COC(C)=O)OC(C)=O)OC(C)=O (stereo not drawn)
inactive: [1] | [2] | [3] | [4] | [5] | [6] | [7] | [8] | [9] | [10] | [11] | [12] | [13] | [14]

CCCC(=O)O
inactive: [1] | [2] | [3] | [4] | [5] | [6] | [7] | [8] | [9] | [10] | [11] | [12] | [14]
active: [13] 33.7 µM

O=Cc1ccccc1C=O
inactive: [1] | [2] | [4] | [5] | [6] | [7] | [8] | [9] | [10] | [11] | [12] | [13] | [14]
active: [3] 1.53 µM

OCC(O)CO
inactive: [1] | [2] | [3] | [4] | [5] | [6] | [7] | [8] | [9] | [10] | [11] | [12] | [13] | [14]

COc1ccc(OC(F)(F)F)cc1CN[C@H]1CCCN[C@H]1c1ccccc1
active: [4] 14.6 µM | [7] 20 µM | [11] 26.6 µM | [12] 12.4 µM | [13] 32.6 µM | [14] 31.1 µM
inactive: [1] | [2] | [3] | [5] | [6] | [8] | [9] | [10]

CC(=O)O[C@]1(C(C)=O)CC[C@H]2[C@@H]3C=C(Cl)C4=CC(=O)[C@@H]5C[C@@H]5[C@]4(C)[C@H]3CC[C@@]21C
inactive: [1] | [2] | [3] | [4] | [5] | [8] | [9] | [10] | [11] | [12] | [13]
active: [6] 30.1 µM | [7] 30.5 µM | [14] 31.2 µM

CS(=O)(=O)c1ccc([C@@H](C[C@H]2CCC(=O)C2)C(=O)Nc2cnccn2)cc1Cl
inactive: [1] | [2] | [3] | [4] | [5] | [6] | [7] | [8] | [9] | [10] | [11] | [12] | [13] | [14]

CC(C)c1cccc(C(C)C)c1
inactive: [1] | [2] | [3] | [4] | [5] | [6] | [7] | [8] | [9] | [10] | [11] | [12] | [13] | [14]

O=C1O[C@H]([C@H](O)CO)C(O)=C1O
inactive: [1] | [2] | [3] | [4] | [5] | [6] | [7] | [8] | [9] | [10] | [11] | [12] | [14]
active: [13] 12 µM

C/C=C/c1ccc(OC)cc1
inactive: [1] | [2] | [3] | [4] | [5] | [6] | [7] | [8] | [9] | [10] | [11] | [12] | [13] | [14]

CC(=O)CC(c1ccccc1)c1c(O)c2ccccc2oc1=O (stereo not drawn)
inactive: [1] | [2] | [4] | [5] | [6] | [7] | [8] | [9] | [10] | [11] | [12] | [13] | [14]
active: [3] 0.711 µM

O=C1NC(=O)C(c2ccccc2)(c2ccccc2)N1
inactive: [1] | [2] | [3] | [4] | [5] | [6] | [7] | [9] | [10] | [11] | [12] | [13] | [14]

CCOCCOCCO
inactive: [1] | [2] | [3] | [4] | [5] | [6] | [7] | [9] | [10] | [11] | [12] | [13] | [14]

C/C=C/C=C/C(=O)O
inactive: [1] | [2] | [3] | [4] | [5] | [6] | [7] | [8] | [9] | [10] | [11] | [12] | [13] | [14] | [15]
